We go through four molecules from PubChem BioAssay.

A short description of test [1]: rapamycin-like changes in RPL19A-GFP expression – cell-based, S. cerevisiae, multiplex flow cytometry, primary screen (AID 1862; in the data active = percent of DMSO control GFP below about 86%;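 also: lower values mimic rapamycin by blocking the RPL19A rise seen in DMSO cells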). As to conditions: S. cerevisiae RPL19A-GFP strain, flow cytometry fluorescence, 3 h; at 10 µM; stronger effect = lower value.
A short description of test [2]: TOR pathway GLN3 branch reporter MEP2-GFP changes – S. cerevisiae, multiplex flow cytometry, primary screen (AID 1867;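 active = GFP response, as percent of the DMSO control, above the screen-wide mean plus 3 SD, about 139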;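 also: median GFP channel fluorescence of barcode-gated MEP2-GFP cells measured by flow cytometry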). Particulars: S. cerevisiae MEP2-GFP strain, 3 h, at 10 µM, stronger effect = higher value, 100% means same as DMSO wells.
Test [3] in a line: TOR pathway RTG branch CIT2 reporter changes – S. cerevisiae, GFP fusion, multiplex flow cytometry, primary screen (AID 1870;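 active = percent response above a set limit, the screen-wide mean plus 3 SD, cut at about 130% in these data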;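 also: barcoded CIT2-GFP strain pooled with four other GFP strains with rapamycin as positive control; median GFP fluorescence per well over plate mean of DMSO wells so 100% = DMSO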). Particulars: S. cerevisiae CIT2-GFP expression, 3 h, at 10 µM, stronger effect = higher value.
Test [4] can be described thus: TOR pathway LAP4-GFP level changes – S. cerevisiae, multiplex flow cytometry, primary screen (AID 1873;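 active = GFP signal, as percent of the solvent control, above the screen mean plus 3 SD, about 149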). Particulars: S. cerevisiae LAP4-GFP expression, 3 h, at 10 µM, stronger effect = higher value.
The nature of test [5]: yeast AGP1-GFP level changes, GLN3 branch – cell-based, multiplex flow cytometry, S. cerevisiae, primary screen (AID 1887;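 active = GFP signal above the screen-wide mean plus 3 SD, that is over about 124.5% of the solvent control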;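 also: AGP1-GFP fusion strain of S. cerevisiae within a five-strain barcoded multiplex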). As to conditions: 3 h, at 10 µM, stronger effect = higher value.
Test [6] in a line: reduced mouse 2C T cell binding to pMHC/ICAM-1 vesicles – MLPCN validation set, flow cytometry, LFA-1/ICAM-1 modulator project, pilot screen (AID 2523;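 active = response below a set limit, under 55% cells CD8-positive and vesicle-bound, and CD8 cells' 90th-percentile brightness under 279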;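 as to vesicle binding response: mean PE anti-B7-1 fluorescence of CD8+ cells relative to row control; 100% = QL9-loaded vesicles with DMSO vehicle in the same plate row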). Particulars: 2C mouse CD8+ T cells, at 7 µM, stronger effect = lower value; double positive events: measured here: CD8+/vesicle+ event percentage.
For test [7], the target named is Integrin beta-1 (Homo sapiens) + Integrin alpha-4 (Homo sapiens) (UniProt P13612+P05556). Nature of the test: alpha4beta1 integrin LIBS antibody binding reduction – U937 cells, HUTS-21 mAb, flow cytometry, validation set, VLA-4 allosteric modulator project, pilot screen (AID 2674;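 active = inhibition above 50%, about 3 SD of the validation set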;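 also: antibody binding induced by the VLA-4 ligand LDV present at three times its Kd; 0% = LDV ligand with antibody and no compound and 100% = antibody without LDV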). Particulars: HUTS-21 LIBS mAb binding, at 6.7 µM, stronger effect = higher value, binding induced by LDV ligand.
Integrin beta-1 (Homo sapiens) + Integrin alpha-4 (Homo sapiens), sequence (P05556 whole entry, looked up): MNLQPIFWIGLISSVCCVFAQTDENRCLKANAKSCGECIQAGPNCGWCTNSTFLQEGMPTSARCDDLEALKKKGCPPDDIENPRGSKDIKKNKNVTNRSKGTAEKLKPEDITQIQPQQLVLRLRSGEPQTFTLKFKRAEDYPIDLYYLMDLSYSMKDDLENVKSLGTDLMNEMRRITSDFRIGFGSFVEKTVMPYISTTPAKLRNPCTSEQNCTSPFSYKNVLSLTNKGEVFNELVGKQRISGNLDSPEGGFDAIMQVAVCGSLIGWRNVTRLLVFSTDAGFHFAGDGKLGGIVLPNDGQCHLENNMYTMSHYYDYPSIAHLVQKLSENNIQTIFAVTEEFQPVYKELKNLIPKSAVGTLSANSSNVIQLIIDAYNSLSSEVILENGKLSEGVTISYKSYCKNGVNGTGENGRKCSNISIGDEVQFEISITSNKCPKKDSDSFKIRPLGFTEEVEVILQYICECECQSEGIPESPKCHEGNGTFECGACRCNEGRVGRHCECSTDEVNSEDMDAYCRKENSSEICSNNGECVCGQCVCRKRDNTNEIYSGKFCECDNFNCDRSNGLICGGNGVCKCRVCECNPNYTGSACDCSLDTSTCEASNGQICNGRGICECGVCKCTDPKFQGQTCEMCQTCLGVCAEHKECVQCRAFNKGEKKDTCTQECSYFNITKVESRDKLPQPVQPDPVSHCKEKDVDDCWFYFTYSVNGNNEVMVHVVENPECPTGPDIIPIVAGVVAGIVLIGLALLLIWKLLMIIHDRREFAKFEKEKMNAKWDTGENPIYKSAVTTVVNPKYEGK
Integrin beta-1 (Homo sapiens) + Integrin alpha-4 (Homo sapiens), sequence (P13612 whole entry, looked up): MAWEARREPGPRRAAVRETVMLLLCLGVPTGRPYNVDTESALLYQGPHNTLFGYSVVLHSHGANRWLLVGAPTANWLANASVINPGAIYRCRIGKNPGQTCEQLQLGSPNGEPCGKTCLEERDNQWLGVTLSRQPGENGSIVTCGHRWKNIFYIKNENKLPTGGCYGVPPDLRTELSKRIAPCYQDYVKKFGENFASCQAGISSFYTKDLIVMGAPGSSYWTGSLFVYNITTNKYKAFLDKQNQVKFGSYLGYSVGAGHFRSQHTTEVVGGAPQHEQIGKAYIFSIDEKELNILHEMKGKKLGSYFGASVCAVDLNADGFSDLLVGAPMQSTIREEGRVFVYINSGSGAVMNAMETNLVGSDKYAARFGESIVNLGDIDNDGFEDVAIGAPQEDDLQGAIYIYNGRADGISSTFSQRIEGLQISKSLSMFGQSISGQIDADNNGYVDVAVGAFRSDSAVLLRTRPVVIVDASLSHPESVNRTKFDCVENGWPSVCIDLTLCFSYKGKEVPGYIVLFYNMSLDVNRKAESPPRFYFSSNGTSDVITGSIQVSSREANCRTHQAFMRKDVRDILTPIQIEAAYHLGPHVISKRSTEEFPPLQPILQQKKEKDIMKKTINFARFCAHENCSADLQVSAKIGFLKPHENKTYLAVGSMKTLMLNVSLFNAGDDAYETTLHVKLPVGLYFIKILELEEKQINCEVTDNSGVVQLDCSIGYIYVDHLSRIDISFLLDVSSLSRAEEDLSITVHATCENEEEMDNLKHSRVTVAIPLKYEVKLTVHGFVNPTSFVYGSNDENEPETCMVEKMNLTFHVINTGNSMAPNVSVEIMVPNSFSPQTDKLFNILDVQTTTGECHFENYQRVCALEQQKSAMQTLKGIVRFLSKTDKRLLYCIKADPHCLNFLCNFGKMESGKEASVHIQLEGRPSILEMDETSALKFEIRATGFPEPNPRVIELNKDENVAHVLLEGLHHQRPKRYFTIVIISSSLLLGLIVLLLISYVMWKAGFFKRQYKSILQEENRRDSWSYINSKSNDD

Test [8] is described as follows: calorie-restriction mimetic ROS inhibitors, yeast – validation compound set, pilot screen (AID 2706;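 active = superoxide response below 65% of plate, a cut near 3 SD across the whole screen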;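 also: yeast exposed to compound for one week at 30 degrees C before staining; 100% = mean of all compound wells on the same plate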). Particulars: S. cerevisiae aging, superoxide DHE fluorescence; at 10 µM; stronger effect = lower value.
Test [9] has as its target Beta-adrenergic receptor kinase 1 (Homo sapiens) (UniProt P25098). Put plainly: GRK2 binders displacing RNA aptamer, biochemical, validation, human GRK2, bead flow cytometry (AID 488806). As to conditions: bead-bound GRK2, FAM-aptamer displacement, at 10 µM, stronger effect = higher value.
Test [10] deals with Beta-2 adrenergic receptor (Homo sapiens) (UniProt P07550). Nature of the test: agonist-induced loss of surface beta2AR – cell-based, FAP fluorogen, flow cytometry, validation set, pilot screen (AID 504459;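 active = percent response above 42, roughly 3 SD of non-fluorescent test compounds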;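 also: agonist-driven loss of surface beta2AR via internalization measured by FAP dye flow cytometry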). Particulars: Am2.2-beta2AR cells, at 10 µM, stronger effect = higher value.
Beta-2 adrenergic receptor (Homo sapiens), sequence (P07550 whole entry, looked up): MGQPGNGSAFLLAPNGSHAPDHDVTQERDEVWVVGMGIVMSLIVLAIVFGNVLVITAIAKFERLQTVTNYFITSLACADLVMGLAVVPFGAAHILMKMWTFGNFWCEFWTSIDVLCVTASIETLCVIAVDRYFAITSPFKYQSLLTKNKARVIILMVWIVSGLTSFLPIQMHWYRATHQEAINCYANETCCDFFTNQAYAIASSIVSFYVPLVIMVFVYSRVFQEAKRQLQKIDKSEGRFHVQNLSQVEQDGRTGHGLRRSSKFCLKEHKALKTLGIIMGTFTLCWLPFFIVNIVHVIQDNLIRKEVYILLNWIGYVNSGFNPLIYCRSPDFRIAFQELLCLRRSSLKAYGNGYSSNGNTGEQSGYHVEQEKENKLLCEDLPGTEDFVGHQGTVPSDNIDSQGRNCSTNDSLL
For test [11], the target named is AP-2 complex subunit beta (Homo sapiens) (UniProt P63010). Nature of the test: beta-arrestin/AP2 interaction blockers – biochemical, validation set, GST-AP2 beads, flow cytometry, pilot screen (AID 504541;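 active = inhibition above 54%, about 3 SD of non-fluorescent compounds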;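 also: AP2 carries R879A mutation and is captured from E. coli lysate; bead-bound FITC arrestin peptide fluorescence measuring arrestin peptide binding to AP2; 0% = DMSO wells and 100% = excess unlabeled arrestin peptide control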). As to conditions: FITC arrestin peptide, at 10 µM, stronger effect = higher value, AP2 beta2 appendage fragment, R879A mutant.
AP-2 complex subunit beta (Homo sapiens), sequence (P63010 whole entry, looked up, the tested form may be a part, one chain of several): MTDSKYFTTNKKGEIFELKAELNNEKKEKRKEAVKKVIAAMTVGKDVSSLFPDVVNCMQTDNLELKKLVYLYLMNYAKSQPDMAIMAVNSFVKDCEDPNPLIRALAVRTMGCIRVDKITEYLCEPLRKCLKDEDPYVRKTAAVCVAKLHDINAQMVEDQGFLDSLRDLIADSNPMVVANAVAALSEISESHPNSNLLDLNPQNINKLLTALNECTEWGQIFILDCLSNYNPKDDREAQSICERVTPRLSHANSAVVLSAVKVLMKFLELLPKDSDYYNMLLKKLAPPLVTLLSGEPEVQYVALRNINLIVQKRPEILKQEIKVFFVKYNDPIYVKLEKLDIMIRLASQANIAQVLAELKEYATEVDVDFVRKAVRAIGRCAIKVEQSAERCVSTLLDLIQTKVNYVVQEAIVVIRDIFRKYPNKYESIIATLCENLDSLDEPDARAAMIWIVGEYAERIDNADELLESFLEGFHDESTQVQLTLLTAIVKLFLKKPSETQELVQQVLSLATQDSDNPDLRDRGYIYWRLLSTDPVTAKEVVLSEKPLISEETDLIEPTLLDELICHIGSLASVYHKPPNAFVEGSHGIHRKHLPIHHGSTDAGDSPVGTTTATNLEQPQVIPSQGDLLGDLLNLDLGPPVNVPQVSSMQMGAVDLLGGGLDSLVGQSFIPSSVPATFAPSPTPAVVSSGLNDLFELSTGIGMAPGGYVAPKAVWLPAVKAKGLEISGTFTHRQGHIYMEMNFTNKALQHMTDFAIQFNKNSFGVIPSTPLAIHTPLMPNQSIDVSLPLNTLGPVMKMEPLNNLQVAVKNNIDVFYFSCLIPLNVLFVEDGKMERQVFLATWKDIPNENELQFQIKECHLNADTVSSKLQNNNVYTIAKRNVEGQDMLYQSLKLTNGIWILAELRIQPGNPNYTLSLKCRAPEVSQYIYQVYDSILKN
Test [12] in a line: cytosolic pH regulators acting via V-ATPase – S. cerevisiae, pHLuorin, HTS validation (AID 504600; in the data active = response above about 15%;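 also: plate controls were DMSO for no effect and reference compound for full effect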). As to conditions: V-ATPase proton transport, at 10 µM, stronger effect = higher value.
Test [13] concerns anti-desmoglein-3 scFv antibody binding to human DSG3. Put plainly: blockers of pathogenic pemphigus antibody–desmoglein-3 binding – biochemical, validation compound set, bead-based, flow cytometry, pilot screen (AID 588368;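 active = binding below the plate cutoff, the plate median minus 3 SD, with a reading above zero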;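 also: signal is the median channel fluorescence of bead-bound GFP antibody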). Particulars: Protein G beads, DSG3-Fc, scFv-GFP binding, at 10 µM, stronger effect = lower value.
Test [14] can be described thus: Nile Red efflux blockade in pump-expressing yeast – validation compound set, multiplex, phenotypic, pilot screen (AID 588506;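 active = efflux inhibition above 0.42, the validation set average plus 4 SD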;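 also: Nile Red retained in cells so higher fluorescence means more efflux inhibition; 0 = negative control wells and 1 = enniatin B 25 µM full block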). Particulars: S. cerevisiae pump-expressing triplex, Nile Red efflux flow cytometry; at 10 µM; stronger effect = higher value; the pumps come from Candida albicans.
Test [15] concerns the target ATP-binding cassette sub-family B member 6 (Homo sapiens) (UniProt Q9NP58). Nature of the test: blockers of ABCB6-driven porphyrin uptake – K562-ABCB6 cells, flow cytometry, validation set, pilot screen (AID 588550;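 active = inhibition above the screen-wide mean plus 3 SD, about 51%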;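 also: 0% = DMSO wells and 100% = benzethonium chloride 70 µM positive control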). As to conditions: K562-ABCB6 porphyrin accumulation, 1 h, at 10 µM, stronger effect = higher value.
Test [16] in a line: AML differentiation inducers, ER-HoxA9 marrow cells – cell-based, GFP/MAC1 double positive, flow cytometry, validation set, primary screen (AID 588685;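 active = differentiation response of at least 50%, scaled between solvent and reference control, from cells with both markers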;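 also: compound exposure lasts four days before antibody staining and flow analysis; 0% = DMSO wells and 100% = 5 µM fulvestrant positive control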). Particulars: stronger effect = higher value, normalized: vehicle 0, fulvestrant 100.

Records with an inconclusive call do not appear. The source made the active and inactive calls.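 The calls were made as follows, unless noted: active = aptamer binding inhibition above 30%, about 3 SD of noise from non-fluorescent compounds; inactive = inhibition at or below 30%.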

Beta-adrenergic receptor kinase 1 (Homo sapiens), sequence (P25098 whole entry, looked up): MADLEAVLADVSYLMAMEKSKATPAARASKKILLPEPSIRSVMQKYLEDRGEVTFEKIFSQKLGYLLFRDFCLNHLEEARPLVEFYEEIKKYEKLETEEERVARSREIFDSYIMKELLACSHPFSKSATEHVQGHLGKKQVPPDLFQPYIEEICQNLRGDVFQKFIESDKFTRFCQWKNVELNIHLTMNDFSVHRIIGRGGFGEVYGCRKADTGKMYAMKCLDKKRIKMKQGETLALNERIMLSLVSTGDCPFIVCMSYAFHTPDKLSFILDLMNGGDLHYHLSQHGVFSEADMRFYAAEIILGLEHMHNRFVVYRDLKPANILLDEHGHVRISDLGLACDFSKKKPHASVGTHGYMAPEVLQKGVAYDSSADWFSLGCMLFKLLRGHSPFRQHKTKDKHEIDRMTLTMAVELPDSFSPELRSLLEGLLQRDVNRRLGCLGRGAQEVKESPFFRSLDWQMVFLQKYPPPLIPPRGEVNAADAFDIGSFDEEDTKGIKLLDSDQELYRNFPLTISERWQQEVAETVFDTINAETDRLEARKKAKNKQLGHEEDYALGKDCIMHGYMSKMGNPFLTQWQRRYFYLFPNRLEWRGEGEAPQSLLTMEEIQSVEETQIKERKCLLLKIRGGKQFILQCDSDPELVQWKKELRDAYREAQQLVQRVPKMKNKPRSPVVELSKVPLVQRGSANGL
ATP-binding cassette sub-family B member 6 (Homo sapiens), sequence (Q9NP58 whole entry, looked up): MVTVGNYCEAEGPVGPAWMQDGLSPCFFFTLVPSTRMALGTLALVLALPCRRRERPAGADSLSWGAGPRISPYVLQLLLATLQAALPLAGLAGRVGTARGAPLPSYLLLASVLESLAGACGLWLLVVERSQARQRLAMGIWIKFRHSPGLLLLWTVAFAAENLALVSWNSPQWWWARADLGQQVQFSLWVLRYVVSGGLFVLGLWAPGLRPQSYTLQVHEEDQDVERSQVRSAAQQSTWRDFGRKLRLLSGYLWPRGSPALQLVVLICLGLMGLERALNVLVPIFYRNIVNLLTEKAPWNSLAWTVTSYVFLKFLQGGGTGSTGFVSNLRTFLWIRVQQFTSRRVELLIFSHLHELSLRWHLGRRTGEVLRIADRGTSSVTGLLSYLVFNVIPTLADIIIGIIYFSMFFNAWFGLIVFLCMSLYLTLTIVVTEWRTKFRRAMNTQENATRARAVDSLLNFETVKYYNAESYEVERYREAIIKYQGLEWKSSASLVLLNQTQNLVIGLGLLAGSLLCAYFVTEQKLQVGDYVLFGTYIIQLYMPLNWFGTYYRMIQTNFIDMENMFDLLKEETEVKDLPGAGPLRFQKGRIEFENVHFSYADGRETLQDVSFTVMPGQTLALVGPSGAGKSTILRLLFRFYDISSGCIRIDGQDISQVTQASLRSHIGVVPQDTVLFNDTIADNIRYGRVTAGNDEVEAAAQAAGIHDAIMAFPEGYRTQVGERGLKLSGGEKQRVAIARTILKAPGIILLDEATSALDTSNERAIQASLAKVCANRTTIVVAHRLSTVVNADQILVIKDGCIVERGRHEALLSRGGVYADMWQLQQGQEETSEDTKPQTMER

Turning to `Nc1nnc(CSCc2ccc(Cl)cc2Cl)s1`, the percent of DMSO control GFP in test [1] is 101% (inactive). For the same molecule, the results for the GFP response vs DMSO in test [2] and in test [4] were 98.7% (inactive) and 105% (inactive), respectively. In addition, the percent response of DMSO control in test [3] was 105% (inactive). Moreover, the GFP response, % of DMSO in test [5] is 105% (inactive). In test [6], the double positive events is 58.8%. Further, in test [6], the vesicle binding response was 162% (inactive). In addition, the inhibition in test [7] is -11.8% (inactive); in test [11] it was 5.12% (inactive); in [15], 0% (inactive). For the same molecule, the superoxide response (% of plate) in [8] was 95.2% (inactive). The aptamer binding inhibition in test [9] was -1% (inactive). The response is -6.41% (inactive) in [10] and 3.83% (inactive) in test [12]. Also, the binding (% of control) in [13] is 112% (inactive). In [14], the efflux inhibition (fraction of control) was 0.47 (active). Further, in [16], the differentiation response is 10.1% (inactive).
For the molecule `C[C@@H]1CCC[C@H](C)N1NC(=O)c1ccc(Cl)c(S(N)(=O)=O)c1`, the percent of DMSO control GFP in [1] is 105% (inactive). The GFP response vs DMSO in test [2] was 106% (inactive); in [4], 110% (inactive). Moreover, the percent response of DMSO control in test [3] is 107% (inactive). For the same molecule, in test [5], the GFP response, % of DMSO is 113% (inactive). In test [6], this molecule had a double positive events of 61.3%. Besides, the vesicle binding response in test [6] is 165% (inactive). For the same molecule, the inhibition in test [7] was 4.27% (inactive); in test [11] it was 2.8% (inactive); in test [15] it was -5% (inactive). Moreover, the superoxide response (% of plate) in [8] was 91.8% (inactive). In addition, the aptamer binding inhibition in test [9] is -2% (inactive). Further, the response was 6.03% (inactive) in test [10] and 1.78% (inactive) in [12]. For the same molecule, the binding (% of control) in [13] was 105% (inactive). In addition, in test [14], the efflux inhibition (fraction of control) is 0.5 (active). Also, in [16], the differentiation response was -8.96% (inactive).
`COc1cc(C2Nc3ccccc3C(=O)N2c2ccccc2)ccc1O` (stereo not drawn): in test [1], the percent of DMSO control GFP was 109% (inactive). Moreover, the GFP response vs DMSO in test [2] is 108% (inactive); in [4], 93.3% (inactive). Besides, the percent response of DMSO control in [3] was 116% (inactive). Besides, the GFP response, % of DMSO in test [5] was 103% (inactive). This molecule yielded a double positive events in test [6] of 62.9%. Besides, the vesicle binding response in test [6] was 256% (inactive). Further, the inhibition in test [7] was 3.7% (inactive); in [11], -6.11% (inactive); in test [15], 3% (inactive). In addition, the superoxide response (% of plate) in test [8] is 90% (inactive). The aptamer binding inhibition in test [9] is 0% (inactive). The response is -10.2% (inactive) in test [10] and 61.2% (active) in test [12]. Besides, the binding (% of control) in [13] is 99.7% (inactive). For the same molecule, the efflux inhibition (fraction of control) in test [14] was 0.18 (inactive). Besides, the differentiation response in test [16] is 9.04% (inactive).
Regarding `COc1cc2c(cc1OC)-c1nnc(C)n1C(C)(C)C2`, in [1], the percent of DMSO control GFP was 100% (inactive). Moreover, the results for the GFP response vs DMSO in test [2] and in [4] were 94.1% (inactive) and 102% (inactive), respectively. In addition, the percent response of DMSO control in test [3] is 107% (inactive). Moreover, the GFP response, % of DMSO in test [5] was 100% (inactive). In addition, the double positive events in [6] turned out to be 59.4%. The vesicle binding response in test [6] is 211% (inactive). The inhibition in [7] is -1.79% (inactive); in test [11], -4.56% (inactive); in [15], 4% (inactive). For the same molecule, the superoxide response (% of plate) in test [8] was 94.7% (inactive). In addition, in test [9], the aptamer binding inhibition was 2% (inactive). In addition, the response is 3.64% (inactive) in test [10] and 7.5% (inactive) in [12]. For the same molecule, in [13], the binding (% of control) is 100% (inactive). Besides, the efflux inhibition (fraction of control) in test [14] was -0.21 (inactive). Further, in [16], the differentiation response was -28% (inactive).
